Experimental data from PMC7862700, “An all-to-all approach to the identification of sequence-specific readers for epigenetic DNA modifications on cytosine”.

Tests used:
Experiment in all cases: DAPPL (digital affinity profiling via proximity ligation, sequencing); 10 mM Tris-HCl pH 7.5, 50 mM NaCl, 1 mM DTT, 4% glycerol, room temperature, 30 min; GST-TFs on glutathione beads, 16-mer random dsDNA library, 0.1% formaldehyde crosslink after washing; high values mean tight binding
FLI1 = biological target: T1, FLI1 (Homo sapiens, UniProt Q01543 1-452); conditions: protein: recombinant; tags: N-terminal GST; dsDNA, one strand shown
T1 sequence: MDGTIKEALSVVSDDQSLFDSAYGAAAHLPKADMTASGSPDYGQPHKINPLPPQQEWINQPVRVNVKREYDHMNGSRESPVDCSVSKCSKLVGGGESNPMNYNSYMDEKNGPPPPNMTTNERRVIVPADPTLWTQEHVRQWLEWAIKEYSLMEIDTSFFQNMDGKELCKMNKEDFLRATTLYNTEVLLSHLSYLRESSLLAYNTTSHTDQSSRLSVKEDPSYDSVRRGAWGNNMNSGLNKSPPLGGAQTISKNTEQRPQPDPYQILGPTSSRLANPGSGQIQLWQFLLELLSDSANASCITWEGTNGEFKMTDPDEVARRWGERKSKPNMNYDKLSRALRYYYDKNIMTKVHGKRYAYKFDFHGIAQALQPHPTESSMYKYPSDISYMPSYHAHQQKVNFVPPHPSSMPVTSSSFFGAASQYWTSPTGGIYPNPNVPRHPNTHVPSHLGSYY
Procedure, shortened: (§1)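 Human transcription factors carrying a GST fusion were produced in yeast, bound to glutathione beads, tagged with DNA barcodes and pooled together with a tag-only sample. Each pool was held with 200 nmole of a random double-stranded 16-mer DNA library in Tris/NaCl/DTT/glycerol buffer for 30 min at room temperature, then washed, crosslinked in 0.1% formaldehyde, proximity-ligated with BsaI/T4 ligase (1 h, 37 °C), PCR-amplified and sequenced on an Illumina NextSeq500. Binding signal is the read frequency of each hexamer for a given factor divided by its frequency in the tag-only sample.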

ELK1 = biological target: T2, ELK1 (Homo sapiens, UniProt P19419 1-428); conditions: protein: recombinant; tags: N-terminal GST; dsDNA, one strand shown
T2 sequence: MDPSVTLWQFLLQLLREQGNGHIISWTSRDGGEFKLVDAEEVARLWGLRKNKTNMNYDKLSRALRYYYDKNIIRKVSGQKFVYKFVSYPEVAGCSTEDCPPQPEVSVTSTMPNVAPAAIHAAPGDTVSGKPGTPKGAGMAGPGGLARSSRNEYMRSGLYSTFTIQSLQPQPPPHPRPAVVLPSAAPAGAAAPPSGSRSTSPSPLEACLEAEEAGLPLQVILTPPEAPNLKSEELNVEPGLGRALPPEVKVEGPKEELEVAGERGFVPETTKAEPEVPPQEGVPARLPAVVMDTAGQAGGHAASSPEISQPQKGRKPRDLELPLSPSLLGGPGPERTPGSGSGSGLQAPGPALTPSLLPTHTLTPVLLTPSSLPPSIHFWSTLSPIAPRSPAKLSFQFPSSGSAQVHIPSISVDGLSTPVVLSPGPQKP
Procedure, shortened: as §1

GABPA = biological target: T3, GABPA (Homo sapiens, UniProt Q06546 1-454); conditions: protein: recombinant; tags: N-terminal GST; dsDNA, one strand shown
T3 sequence: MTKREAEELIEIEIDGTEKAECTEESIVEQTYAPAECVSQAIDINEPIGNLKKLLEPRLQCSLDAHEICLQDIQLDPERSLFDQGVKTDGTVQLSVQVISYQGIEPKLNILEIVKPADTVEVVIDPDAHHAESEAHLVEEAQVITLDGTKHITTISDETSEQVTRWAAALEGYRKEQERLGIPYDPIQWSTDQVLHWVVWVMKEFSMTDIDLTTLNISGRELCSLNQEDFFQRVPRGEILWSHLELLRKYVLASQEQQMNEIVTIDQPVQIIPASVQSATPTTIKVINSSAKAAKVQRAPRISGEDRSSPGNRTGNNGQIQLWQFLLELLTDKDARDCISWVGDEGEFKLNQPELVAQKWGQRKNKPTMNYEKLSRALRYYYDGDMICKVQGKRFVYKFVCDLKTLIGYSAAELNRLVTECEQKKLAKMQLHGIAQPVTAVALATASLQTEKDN
Procedure, shortened: as §1

ERG = biological target: T4, ERG (Homo sapiens, UniProt P11308 1-479); conditions: protein: recombinant; tags: N-terminal GST; dsDNA, one strand shown
T4 sequence: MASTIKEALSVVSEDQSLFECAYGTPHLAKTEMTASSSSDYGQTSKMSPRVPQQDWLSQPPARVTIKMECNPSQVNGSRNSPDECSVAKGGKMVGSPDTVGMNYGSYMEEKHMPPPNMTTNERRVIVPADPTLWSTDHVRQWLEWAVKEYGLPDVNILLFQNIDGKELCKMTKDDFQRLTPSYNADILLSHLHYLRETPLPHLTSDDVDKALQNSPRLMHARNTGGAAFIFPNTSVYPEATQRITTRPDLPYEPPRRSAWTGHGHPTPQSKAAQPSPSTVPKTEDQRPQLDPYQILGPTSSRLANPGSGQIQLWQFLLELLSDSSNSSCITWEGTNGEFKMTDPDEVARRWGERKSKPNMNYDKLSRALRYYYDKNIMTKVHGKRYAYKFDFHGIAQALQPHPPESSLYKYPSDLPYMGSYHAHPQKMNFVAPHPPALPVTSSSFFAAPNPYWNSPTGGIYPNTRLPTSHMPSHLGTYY
Procedure, shortened: as §1

ELF1 = ELF1 (Homo sapiens, UniProt P32519 1-619); conditions: protein: recombinant; tags: N-terminal GST; dsDNA, one strand shown
Chain of ELF1 (P32519 whole entry): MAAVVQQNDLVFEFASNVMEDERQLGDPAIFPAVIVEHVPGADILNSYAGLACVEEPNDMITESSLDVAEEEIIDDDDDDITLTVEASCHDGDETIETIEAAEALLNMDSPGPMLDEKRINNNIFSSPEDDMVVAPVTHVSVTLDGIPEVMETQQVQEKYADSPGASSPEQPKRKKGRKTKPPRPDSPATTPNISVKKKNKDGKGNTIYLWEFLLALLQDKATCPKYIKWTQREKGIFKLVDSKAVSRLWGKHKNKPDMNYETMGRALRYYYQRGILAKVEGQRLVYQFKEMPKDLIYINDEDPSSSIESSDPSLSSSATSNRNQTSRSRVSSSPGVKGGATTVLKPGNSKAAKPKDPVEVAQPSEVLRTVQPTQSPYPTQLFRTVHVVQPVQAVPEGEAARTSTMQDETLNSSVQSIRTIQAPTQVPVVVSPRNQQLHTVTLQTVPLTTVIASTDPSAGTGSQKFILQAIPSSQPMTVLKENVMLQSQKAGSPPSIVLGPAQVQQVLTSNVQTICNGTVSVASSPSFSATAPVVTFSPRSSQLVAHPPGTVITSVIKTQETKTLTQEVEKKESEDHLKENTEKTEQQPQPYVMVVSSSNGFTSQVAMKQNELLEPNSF
Procedure, shortened: as §1

EHF = biological target: T5, EHF (Homo sapiens, UniProt Q9NZC4 1-300); conditions: protein: recombinant; tags: N-terminal GST; dsDNA, one strand shown
T5 sequence: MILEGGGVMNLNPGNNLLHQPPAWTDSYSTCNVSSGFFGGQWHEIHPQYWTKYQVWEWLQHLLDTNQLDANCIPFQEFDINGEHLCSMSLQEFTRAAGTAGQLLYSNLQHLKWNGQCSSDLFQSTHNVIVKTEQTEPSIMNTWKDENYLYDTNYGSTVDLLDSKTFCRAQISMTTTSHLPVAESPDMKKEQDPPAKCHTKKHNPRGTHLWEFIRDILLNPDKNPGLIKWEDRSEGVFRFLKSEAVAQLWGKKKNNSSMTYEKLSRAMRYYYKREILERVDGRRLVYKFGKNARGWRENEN
Procedure, shortened: as §1

SPI1 = SPI1 (Homo sapiens, UniProt P17947 1-270); conditions: protein: recombinant; tags: N-terminal GST; dsDNA, one strand shown
Procedure, shortened: as §1

SPIB = SPIB (Homo sapiens, UniProt Q01892 1-262); conditions: protein: recombinant; tags: N-terminal GST; dsDNA, one strand shown
Chain of SPIB (Q01892 whole entry): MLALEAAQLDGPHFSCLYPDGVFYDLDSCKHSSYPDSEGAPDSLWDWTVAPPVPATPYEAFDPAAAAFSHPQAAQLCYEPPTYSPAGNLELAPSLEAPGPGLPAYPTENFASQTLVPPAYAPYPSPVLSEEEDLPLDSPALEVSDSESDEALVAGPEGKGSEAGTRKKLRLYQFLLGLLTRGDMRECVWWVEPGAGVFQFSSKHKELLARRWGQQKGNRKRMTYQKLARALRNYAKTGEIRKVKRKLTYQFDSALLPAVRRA
Procedure, shortened: as §1

ELK3 = biological target: T6, ELK3 (Homo sapiens, UniProt P41970 1-407); conditions: protein: recombinant; tags: N-terminal GST; dsDNA, one strand shown
T6 sequence: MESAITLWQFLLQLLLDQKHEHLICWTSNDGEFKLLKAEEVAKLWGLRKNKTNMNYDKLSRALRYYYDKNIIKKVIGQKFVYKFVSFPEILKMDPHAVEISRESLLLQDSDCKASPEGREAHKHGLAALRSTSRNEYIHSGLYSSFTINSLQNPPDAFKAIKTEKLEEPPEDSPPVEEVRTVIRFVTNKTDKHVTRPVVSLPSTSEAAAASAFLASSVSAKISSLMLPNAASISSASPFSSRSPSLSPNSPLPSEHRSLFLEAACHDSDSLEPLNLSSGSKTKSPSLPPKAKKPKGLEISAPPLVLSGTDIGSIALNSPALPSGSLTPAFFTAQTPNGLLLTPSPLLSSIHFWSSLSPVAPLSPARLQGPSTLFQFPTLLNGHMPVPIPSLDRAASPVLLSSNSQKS
Procedure, shortened: as §1

FEV = biological target: T7, FEV (Homo sapiens, UniProt Q99581 1-238); conditions: protein: recombinant; tags: N-terminal GST; dsDNA, one strand shown
T7 sequence: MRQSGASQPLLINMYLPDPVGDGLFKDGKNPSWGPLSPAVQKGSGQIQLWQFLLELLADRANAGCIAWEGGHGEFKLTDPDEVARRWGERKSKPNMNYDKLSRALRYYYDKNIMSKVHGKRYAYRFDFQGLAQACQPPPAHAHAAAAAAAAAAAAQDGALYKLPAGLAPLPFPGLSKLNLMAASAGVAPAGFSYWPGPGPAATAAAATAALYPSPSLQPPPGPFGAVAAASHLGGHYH
Procedure, shortened: as §1

ETV5 = ETV5 (Homo sapiens, UniProt P41161 1-510); conditions: protein: recombinant; tags: N-terminal GST; dsDNA, one strand shown
Chain of ETV5 (P41161 whole entry): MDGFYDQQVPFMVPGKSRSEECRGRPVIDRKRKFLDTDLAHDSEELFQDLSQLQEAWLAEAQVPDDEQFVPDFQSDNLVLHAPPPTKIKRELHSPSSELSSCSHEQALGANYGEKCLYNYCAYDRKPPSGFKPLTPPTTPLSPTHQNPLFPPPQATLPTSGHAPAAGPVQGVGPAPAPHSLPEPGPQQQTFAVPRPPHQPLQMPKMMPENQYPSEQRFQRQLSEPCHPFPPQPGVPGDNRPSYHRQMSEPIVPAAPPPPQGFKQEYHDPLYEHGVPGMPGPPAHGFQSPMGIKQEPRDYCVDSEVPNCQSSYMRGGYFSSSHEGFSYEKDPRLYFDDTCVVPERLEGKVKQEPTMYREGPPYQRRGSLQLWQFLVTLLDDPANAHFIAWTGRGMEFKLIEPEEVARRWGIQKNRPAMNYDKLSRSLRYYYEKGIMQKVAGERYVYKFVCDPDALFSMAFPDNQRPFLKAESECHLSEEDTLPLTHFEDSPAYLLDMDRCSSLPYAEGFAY
Procedure, shortened: as §1

HSF1 = HSF1 (Homo sapiens, UniProt Q00613 1-529); conditions: protein: recombinant; tags: N-terminal GST; chain copies: 3; dsDNA, one strand shown
Chain of HSF1 (Q00613 whole entry): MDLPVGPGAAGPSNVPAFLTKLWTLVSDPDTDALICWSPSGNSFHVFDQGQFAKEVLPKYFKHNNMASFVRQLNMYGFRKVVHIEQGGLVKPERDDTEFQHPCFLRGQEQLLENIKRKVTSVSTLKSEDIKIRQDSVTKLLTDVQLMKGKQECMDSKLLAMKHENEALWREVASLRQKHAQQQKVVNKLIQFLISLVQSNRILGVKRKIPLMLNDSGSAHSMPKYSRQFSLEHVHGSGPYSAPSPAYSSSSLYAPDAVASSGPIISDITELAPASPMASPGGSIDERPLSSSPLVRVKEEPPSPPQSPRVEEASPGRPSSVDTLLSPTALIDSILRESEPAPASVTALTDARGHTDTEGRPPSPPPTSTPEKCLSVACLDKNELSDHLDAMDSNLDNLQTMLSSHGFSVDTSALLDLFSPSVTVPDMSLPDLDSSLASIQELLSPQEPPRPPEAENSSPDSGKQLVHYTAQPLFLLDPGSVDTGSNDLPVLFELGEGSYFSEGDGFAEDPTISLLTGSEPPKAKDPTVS
Procedure, shortened: as §1

SPIC = biological target: T8, SPIC (Homo sapiens, UniProt Q8N5J4 1-248); conditions: protein: recombinant; tags: N-terminal GST; dsDNA, one strand shown
T8 sequence: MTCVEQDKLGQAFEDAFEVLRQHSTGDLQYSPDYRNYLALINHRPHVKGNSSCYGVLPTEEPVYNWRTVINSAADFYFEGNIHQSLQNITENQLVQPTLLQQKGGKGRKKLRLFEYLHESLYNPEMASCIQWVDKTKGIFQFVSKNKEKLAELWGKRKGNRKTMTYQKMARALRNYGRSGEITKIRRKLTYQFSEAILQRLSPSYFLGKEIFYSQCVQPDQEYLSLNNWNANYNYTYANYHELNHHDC
Procedure, shortened: as §1

ELF4 = ELF4 (Homo sapiens, UniProt Q99607 1-663); conditions: protein: recombinant; tags: N-terminal GST; dsDNA, one strand shown
Chain of ELF4 (Q99607 whole entry): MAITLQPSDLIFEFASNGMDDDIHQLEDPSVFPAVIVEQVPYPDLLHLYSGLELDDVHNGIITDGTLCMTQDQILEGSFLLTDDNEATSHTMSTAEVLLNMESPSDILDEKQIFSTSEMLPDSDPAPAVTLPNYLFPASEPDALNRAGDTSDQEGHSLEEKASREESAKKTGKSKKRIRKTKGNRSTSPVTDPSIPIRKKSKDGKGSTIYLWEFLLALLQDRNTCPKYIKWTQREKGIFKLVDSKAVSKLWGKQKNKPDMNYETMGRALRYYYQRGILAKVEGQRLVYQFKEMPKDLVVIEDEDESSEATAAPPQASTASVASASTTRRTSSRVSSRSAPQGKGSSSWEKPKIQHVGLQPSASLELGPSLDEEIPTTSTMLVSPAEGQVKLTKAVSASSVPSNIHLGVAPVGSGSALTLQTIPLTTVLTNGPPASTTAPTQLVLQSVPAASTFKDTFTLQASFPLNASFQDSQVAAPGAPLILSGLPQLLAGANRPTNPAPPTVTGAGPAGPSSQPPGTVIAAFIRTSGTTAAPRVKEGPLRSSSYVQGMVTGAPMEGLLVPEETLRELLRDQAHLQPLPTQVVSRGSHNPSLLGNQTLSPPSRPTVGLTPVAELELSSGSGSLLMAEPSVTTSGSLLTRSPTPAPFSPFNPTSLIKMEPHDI
Procedure, shortened: as §1

ELK4 = biological target: T9, ELK4 (Homo sapiens, UniProt P28324-2 1-405); conditions: protein: recombinant; tags: N-terminal GST; dsDNA, one strand shown
T9 sequence: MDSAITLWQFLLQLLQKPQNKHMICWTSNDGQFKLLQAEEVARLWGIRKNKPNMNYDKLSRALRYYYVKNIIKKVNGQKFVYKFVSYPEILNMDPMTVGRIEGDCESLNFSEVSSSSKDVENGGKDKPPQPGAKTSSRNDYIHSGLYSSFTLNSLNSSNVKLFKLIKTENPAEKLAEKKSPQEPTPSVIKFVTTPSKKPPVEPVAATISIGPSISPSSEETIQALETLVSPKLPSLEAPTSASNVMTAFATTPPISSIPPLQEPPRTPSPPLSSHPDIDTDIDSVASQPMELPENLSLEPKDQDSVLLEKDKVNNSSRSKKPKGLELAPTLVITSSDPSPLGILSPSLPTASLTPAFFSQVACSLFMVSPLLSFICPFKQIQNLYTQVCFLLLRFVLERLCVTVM
Procedure, shortened: as §1

ETV2 = biological target: T10, ETV2 (Homo sapiens, UniProt O00321 1-342); conditions: protein: recombinant; tags: N-terminal GST; dsDNA, one strand shown
T10 sequence: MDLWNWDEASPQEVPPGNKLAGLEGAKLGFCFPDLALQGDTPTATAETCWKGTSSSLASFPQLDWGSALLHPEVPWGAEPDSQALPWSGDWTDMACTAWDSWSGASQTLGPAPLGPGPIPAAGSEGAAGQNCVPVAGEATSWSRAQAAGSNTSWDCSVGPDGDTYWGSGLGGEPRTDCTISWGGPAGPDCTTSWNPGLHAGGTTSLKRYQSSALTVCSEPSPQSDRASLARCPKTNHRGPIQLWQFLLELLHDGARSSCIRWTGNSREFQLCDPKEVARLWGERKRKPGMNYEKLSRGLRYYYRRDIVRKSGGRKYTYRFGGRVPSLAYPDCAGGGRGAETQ
Procedure, shortened: as §1

ELF3 = biological target: T11, ELF3 (Homo sapiens, UniProt P78545 1-371); conditions: protein: recombinant; tags: N-terminal GST; dsDNA, one strand shown
T11 sequence: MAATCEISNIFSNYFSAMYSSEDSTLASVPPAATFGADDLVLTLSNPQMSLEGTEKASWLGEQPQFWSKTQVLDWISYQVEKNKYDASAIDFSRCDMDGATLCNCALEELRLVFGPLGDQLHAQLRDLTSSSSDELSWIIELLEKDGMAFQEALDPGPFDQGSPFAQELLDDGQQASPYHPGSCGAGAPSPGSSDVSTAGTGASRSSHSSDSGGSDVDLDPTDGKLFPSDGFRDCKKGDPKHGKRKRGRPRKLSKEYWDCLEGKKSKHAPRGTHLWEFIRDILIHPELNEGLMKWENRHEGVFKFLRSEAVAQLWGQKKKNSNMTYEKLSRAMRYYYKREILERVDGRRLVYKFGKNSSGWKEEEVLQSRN
Procedure, shortened: as §1

CRX = CRX (Homo sapiens, UniProt O43186 1-299); conditions: protein: recombinant; tags: N-terminal GST; dsDNA, one strand shown
Chain of CRX (O43186 whole entry): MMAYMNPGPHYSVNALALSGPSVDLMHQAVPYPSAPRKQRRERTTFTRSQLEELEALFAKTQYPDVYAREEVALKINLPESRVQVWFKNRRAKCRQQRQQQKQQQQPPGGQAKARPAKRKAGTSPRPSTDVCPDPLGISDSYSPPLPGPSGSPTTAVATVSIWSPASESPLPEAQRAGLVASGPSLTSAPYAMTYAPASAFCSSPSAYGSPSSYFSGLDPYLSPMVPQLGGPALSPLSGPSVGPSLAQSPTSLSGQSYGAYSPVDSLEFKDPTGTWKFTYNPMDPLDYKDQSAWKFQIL
Procedure, shortened: as §1

ETV1 = ETV1 (Homo sapiens, UniProt P50549 1-477); conditions: protein: recombinant; tags: N-terminal GST; dsDNA, one strand shown
Chain of ETV1 (P50549 whole entry): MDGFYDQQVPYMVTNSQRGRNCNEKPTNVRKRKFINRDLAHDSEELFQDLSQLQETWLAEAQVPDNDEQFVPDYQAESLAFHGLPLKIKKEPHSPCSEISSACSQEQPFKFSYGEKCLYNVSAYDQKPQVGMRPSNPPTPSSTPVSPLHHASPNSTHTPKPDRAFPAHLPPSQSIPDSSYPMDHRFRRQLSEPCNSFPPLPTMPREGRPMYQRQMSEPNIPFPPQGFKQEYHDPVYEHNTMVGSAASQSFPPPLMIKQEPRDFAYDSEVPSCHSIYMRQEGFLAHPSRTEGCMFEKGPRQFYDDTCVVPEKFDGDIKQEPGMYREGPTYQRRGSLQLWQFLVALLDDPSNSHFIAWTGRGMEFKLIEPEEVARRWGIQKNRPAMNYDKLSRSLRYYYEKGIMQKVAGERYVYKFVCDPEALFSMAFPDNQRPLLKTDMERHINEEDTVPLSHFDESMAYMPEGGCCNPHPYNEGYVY
Procedure, shortened: as §1

Sequence: ACTTAA
- binding signal (FLI1): 1.17 fold enrichment (6-mer frequency, TF over GST control)
- binding signal (ELK1): 1.23 fold enrichment (6-mer frequency, TF over GST control)
- binding signal (GABPA): 1.22 fold enrichment (6-mer frequency, TF over GST control)
- binding signal (ERG): 1.11 fold enrichment (6-mer frequency, TF over GST control)
- binding signal (ELF1): 1.18 fold enrichment (6-mer frequency, TF over GST control)
- binding signal (EHF): 1.31 fold enrichment (6-mer frequency, TF over GST control)
- binding signal (SPI1): 1.24 fold enrichment (6-mer frequency, TF over GST control)
- binding signal (SPIB): 1.18 fold enrichment (6-mer frequency, TF over GST control)
- binding signal (ELK3): 1.24 fold enrichment (6-mer frequency, TF over GST control)
- binding signal (FEV): 1.15 fold enrichment (6-mer frequency, TF over GST control)
- binding signal (ETV5): 1.2 fold enrichment (6-mer frequency, TF over GST control)
- binding signal (HSF1): 1.67 fold enrichment (6-mer frequency, TF over GST control)
- binding signal (SPIC): 1.25 fold enrichment (6-mer frequency, TF over GST control)
- binding signal (ELF4): 1.19 fold enrichment (6-mer frequency, TF over GST control)
- binding signal (ELK4): 1.14 fold enrichment (6-mer frequency, TF over GST control)
- binding signal (ETV2): 1.16 fold enrichment (6-mer frequency, TF over GST control)
- binding signal (ELF3): 1.15 fold enrichment (6-mer frequency, TF over GST control)
- binding signal (CRX): 2.66 fold enrichment (6-mer frequency, TF over GST control)
- binding signal (ETV1): 1.25 fold enrichment (6-mer frequency, TF over GST control)
